# Screening results as filed in PubChem BioAssay.
# Rows were chosen to be rich in hits. Some 3.3% of all compounds tested hit in one or more screens of this group.
# RE007 growth inh – less growth of the S. pombe RE007 Vpr strain; AID 651644; 360,000 tested, 0.21% active; S. pombe RE007 Vpr strain, BacTiter-Glo ATP luminescence, 24 h; Potency, µM (doses to about 92.2 µM), most hits filed as inhibitors; active means well fitted falling curve with a large enough effect; inconclusive means small, poorly fitted or top-dose-only effect; inactive means no such curve, though single readings can be large or run the other way; further: nearly all actives have a fitted effect of over 50% in size
#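 Fission yeast strain RE007, carrying one chromosomally integrated HIV-1 vpr copy, was seeded at OD 0.01 in PMG+AL medium with 23 nL pinned compound. After 24 h at 30 °C and 99% humidity, viability was read by BacTiter-Glo luminescence.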
# LmPK inh – blocks Leishmania mexicana pyruvate kinase activity; 290,000 tested, 0.37% active; Potency, µM (series often up to 57.5 µM), actives largely listed as inhibitors; AID 1721; purified LmPK, Kinase-Glo ATP luminescence, 1 h
# Target sequence (Q27686 whole entry, looked up): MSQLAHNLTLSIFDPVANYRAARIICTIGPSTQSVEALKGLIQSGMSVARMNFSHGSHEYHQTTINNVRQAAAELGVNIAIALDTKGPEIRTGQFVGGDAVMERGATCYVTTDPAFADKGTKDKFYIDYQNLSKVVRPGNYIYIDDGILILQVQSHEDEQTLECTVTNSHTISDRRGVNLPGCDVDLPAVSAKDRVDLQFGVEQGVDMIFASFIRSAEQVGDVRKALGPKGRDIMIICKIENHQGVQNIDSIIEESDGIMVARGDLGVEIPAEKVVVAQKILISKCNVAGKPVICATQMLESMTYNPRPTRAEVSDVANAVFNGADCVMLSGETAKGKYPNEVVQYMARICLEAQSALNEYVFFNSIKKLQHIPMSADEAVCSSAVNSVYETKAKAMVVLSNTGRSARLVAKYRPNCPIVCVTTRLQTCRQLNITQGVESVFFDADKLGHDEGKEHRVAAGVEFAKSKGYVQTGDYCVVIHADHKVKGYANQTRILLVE
#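 Kinase-Glo luminescence read after 1 h RT reaction of 0.1 nM LmPK with 0.5 mM PEP and 0.1 mM ADP. Activity scaled between uninhibited and enzyme-free controls.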
# Sm TGR block – blocks Schistosoma mansoni thioredoxin glutathione reductase; purified TGR, DTNB reduction, TNB absorbance 405 nm; AID 485364; 360,000 tested, 3% active; Potency, µM (doses to about 114 µM), actives largely listed as inhibitors; further: nearly all actives have a fitted effect of over 60% in size
#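 TGR 20 nM + NADPH 100 uM (dispensed conc.), cpd preinc 15 min RT; start with NADPH (500 uM addition) then DTNB (15 mM addition). Kinetic TNB absorbance, 405 nm filter. Four-parameter Hill fit across titration.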
# NS1 function inh – blocks influenza NS1 protein function | Potency, µM (highest dose often 46.1 µM) | 270,000 tested, 0.4% active; calls by dose curve; further: actives are rising curves; nearly all actives have a fitted effect of over 50% in size
#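 Growth recovery, yeast-based: influenza A NS1 expressed in S. cerevisiae causes slow growth, and suppressors are detected by OD600. The parent strain without NS1 is used as positive control.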
# SARS PLP yeast – inhibitors of SARS-CoV papain-like protease in yeast. 330,000 tested, 0.19% active. Potency, µM (highest dose often 32.9 µM), actives largely listed as activators. S. cerevisiae expressing SARS-CoV PLpro, growth rescue; calls by dose curve; further: nearly all actives have a fitted effect of over 55% in size
# Tb PYK inh – T. brucei pyruvate kinase inhibition; Q57TT1; TbPYK enzyme, Kinase-Glo Plus ATP luminescence, 45 min; Potency, µM (highest dose often 76.8 µM), usual class: inhibitors; 410,000 tested, 0.12% active; further: nearly all actives have a fitted effect of over 50% in size
#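 Assay buffer: 50 mM TEA pH 7.2, 100 mM KCl, 10 mM MgCl2, 0.05% BSA, 0.01% Tween-20. Pyruvate kinase from T. brucei plus substrate met compound, then ADP (130 uM final). Luminescence was read post 45 min RT.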
# Numbers stand for hits; i = inactive; ? = inconclusive; nt = not tested or not shown; [ ] = another dose, or the depositor's remark. Unless noted, the call rests on the fitted dose curve; in most records, active means well fitted curve in the direction sought with a large enough effect; inconclusive means small, poorly fitted or top-dose-only effect, or another doubt; inactive means no such curve, though single readings can be large; an effect the other way counts as inactive or inconclusive.
SMILES,RE007 growth inh,LmPK inh,Sm TGR block,NS1 function inh,SARS PLP yeast,Tb PYK inh
COc1cccc(C2SCC(=O)N2c2ccc(Cl)cc2)c1OC (stereo not drawn),i,i,i,i,i,i
C=C1CC[C@@H]2[C@](C)(CO)[C@H](O)CC[C@@]2(C)[C@@H]1/C=C/C1=CCOC1=O,i,i,40µM,i,i,i
O=C1NC(=O)N(Cc2ccccc2)C(=O)/C1=C\C=C\c1ccco1,i,i,10µM,nt,i,i
O=C(NCC(c1ccco1)S(=O)(=O)c1cccs1)c1ccc(Cl)cc1 (stereo not drawn),nt,nt,14µM,nt,nt,i
COC(=O)CSC1=C(C#N)C(c2ccc(C)o2)CC(=O)N1 (stereo not drawn),i,i,i,i,i,i
CN(CC(=O)NCc1ccco1)S(=O)(=O)c1cccc2cccnc12,i,i,20µM,i,i,i
CCc1ccc(OCC(=O)NCC(c2ccc(OC)cc2)N2CCOCC2)cc1 (stereo not drawn),nt,nt,i,nt,nt,i
COc1ccc(/C=C/C(=O)OCC(=O)Nc2cc(S(=O)(=O)N(C)C)ccc2Cl)cc1,i,i,i,i,i,i
Cc1ccc(S(=O)(=O)/N=C(/Sc2ccccc2C(=O)O)c2ccccc2)cc1,i,i,35.5µM,i,i,i
Cc1ccc(CN(C)C(=O)C2CCCN2C(=O)c2cccs2)o1 (stereo not drawn),i,i,7.9µM,i,i,?
COC(=O)NC(NS(=O)(=O)c1ccccc1)(C(=O)OC)C(F)(F)F (stereo not drawn),i,i,i,i,i,i
O=C(/C=C/c1ccc(Br)o1)Nc1nnc(C2CC2)s1,nt,i,11µM,i,i,nt
Cn1c(CN2CCN(c3ccc(Cl)cc3)CC2)nc2ccccc21,i,i,i,i,8.9µM,i
Cc1cccc(N(C)S(=O)(=O)c2nnc(NC(=O)c3ccco3)s2)c1,i,i,i,i,i,i
Cc1nn2c(NCc3ccccn3)c3c(nc2c1-c1ccccc1)CCC3,i,i,25µM,i,i,i
COc1ccc(Nc2nc(N)c3cc(OC)c(OC)cc3n2)cc1,nt,nt,i,nt,nt,i
COc1ccc2c(c1)cc1c(=O)n(CC(=O)NC3CC3)nc(C)n12,nt,nt,i,nt,nt,i
Cc1ccc(-n2c(C3CC3c3ccc(Cl)cc3)n[nH]c2=S)cc1 (stereo not drawn),i,7.9µM,i,i,?,?
Cc1ccc(C(=O)OCC(=O)Nc2ncc(Cl)cc2Cl)cc1NC(=O)c1ccco1,i,i,45µM,i,i,i
CCOc1ccc(NC(=O)c2ccc(NC(=O)N3CCSc4ncccc43)cc2)cc1,nt,nt,i,nt,nt,i[15.4 µM]
C[N@@+]1(CC[N@@+]2(C)CCC[C@H]2c2cccnc2)CCC[C@@H]1c1cccnc1,nt,nt,nt,i,nt,nt
Cc1c(C#N)c(N)nc(Cl)c1C#N,i,i,35.5µM,nt,i,i
CCN(CCO)C1CC(=O)N(c2ccccc2C)C1=O (stereo not drawn),22.4µM,i,6.31µM,i,i,i
COc1ccccc1CNC(=O)CCC1N=C2c3ccccc3N=C(SCC(N)=O)N2C1=O (stereo not drawn),nt,nt,i,nt,nt,i
CCc1ccc(CN2CCCC(CNS(=O)(=O)c3ccc(OC)cc3)C2)cc1 (stereo not drawn),i,i,i,i,i,i
SMILES,RE007 growth inh,LmPK inh,Sm TGR block,NS1 function inh,SARS PLP yeast,Tb PYK inh
Cc1nc(N2CCN(C(=O)c3ccco3)CC2)c2c3c(sc2n1)CCCC3,i,i,45µM,i,i,i
CC(C)CN1CCC(=O)N([C@H](CSc2ccccc2)Cc2ccccc2)CC1,i,i,?,i,i,i
Cc1c(Cl)cccc1NC(=S)NN1CCOCC1,i,i,32µM,i,i,i
COc1ccc(-c2cn3cccnc3n2)cc1NC(=O)c1cc(C)cc(C)c1,nt,nt,i,nt,nt,i
CCC(=O)Nc1cc(-c2cccc(C)c2)nn1-c1ccccc1,nt,nt,i,nt,nt,i
COc1ccc(-c2cn3nc(N4CCC(C(=O)Nc5cc(Cl)ccc5C)CC4)sc3n2)cc1,nt,nt,i,nt,nt,i[15.4 µM]
CC(C)N1CCc2c(sc(NC(=O)CCS(=O)(=O)c3ccccc3)c2C#N)C1,i,i,14µM,i,i,i
CC(/C=C/c1ccco1)=N/NC(=O)Cc1cccs1,i,i,25µM,i,?,i
CN(c1ccccc1)S(=O)(=O)c1nnc(NC(=O)c2ccco2)s1,i,i,i,i,i,i
